# Source: the supplement of paper PMC12024529
# System: HEK293 WT BDD-FVIII-Gluc
# Test: secreted FVIII-Gluc luciferase Z-score vs DMSO control; higher = more FVIII-Gluc secretion
# Settings: 5 µM
# Protocol: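 Natural plant-compound library (480 compounds, ST catalogue IDs) screened on HEK293 cells stably expressing WT BDD-FVIII-Gaussia luciferase fusion at 5 µM. Secreted Gluc activity in the medium is given as a Z-score relative to DMSO controls.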
row,Structure (SMILES),secreted FVIII-Gluc luciferase Z-score
1,CC/C=C\C[C@H]1C(=O)CC[C@@H]1CC(=O)O,0.253
2,CC[C@]12CCCN3CCc4c(n(c5ccccc45)C(=O)C1)C32 (stereo partly drawn),0.363
3,COc1ccc2c(C)cc(=O)oc2c1,0.626
4,CCCCC/C=C\C/C=C\C/C=C\C/C=C\CCCC(=O)O,0.604
5,Cc1cc(O)cc(O)c1,0.642
6,Nc1nc2c(ncn2[C@H]2C[C@H](O)[C@@H](COP(=O)(O)O)O2)c(=O)[nH]1,0.653
7,CC1=C(C2=C(C)C(C(C)C)C3=C(C(=O)C(O)C3O)C2O)C(O)C2=C(C(O)C(O)C2=O)C1C(C)C (stereo not drawn),-0.542
8,Nc1ccn(C2CC(O)C(COP(=O)(O)O)O2)c(=O)n1 (stereo not drawn),0.357
9,OC[C@H]1O[C@@H](O[C@@H]2[C@@H](CO)O[C@](O)(CO)[C@H]2O)[C@H](O)[C@@H](O)[C@H]1O,0.26
10,CC1(C)C=Cc2c(c3ccccc3[nH]c2=O)O1,0.817
11,O=c1c(O)c(-c2ccc(O)c(O)c2)oc2ccccc12,-0.791
12,CC(C)=CCc1c(O)cc(O)c2c1O[C@H](c1ccccc1)CC2=O,-0.692
13,O=C(O)CNC(=O)c1ccccc1,1.07
14,C=C1C(=O)O[C@@H]2C3OC3(C)CC/C=C(\C)CC[C@@H]12 (stereo partly drawn),-0.0355
15,COc1ccc(-c2coc3ccc(OC4OC(COC(C)=O)C(OC(C)=O)C(OC(C)=O)C4OC(C)=O)cc3c2=O)cc1 (stereo not drawn),-1.1
16,C/C(=C\COc1cc(=O)[nH]c2ccccc12)CCC(O)C(C)(C)O (stereo not drawn),-0.128
17,Cc1cc(=O)oc2cc(O[C@@H]3O[C@H](C(=O)O)[C@@H](O)[C@H](O)[C@H]3O)ccc12,0.123
18,CC1(C)CC[C@]2(C(=O)O)CC[C@]3(C)C(=CCC4[C@@]5(C)CC[C@H](O)C(C)(C)C5[C@H](O)C[C@]43C)C2C1 (stereo partly drawn),0.207
19,COc1cc2c(cc1OC)C(Cc1ccc(OC)c(OC)c1Oc1cc3c(cc1OC)-c1c(OC)c(OC)cc4c1C(C3)N(C)CC4)N(C)CC2 (stereo not drawn),0.304

row,Structure (SMILES),secreted FVIII-Gluc luciferase Z-score
1,COC1OC2COC(c3ccccc3)OC2C(O)C1O (stereo not drawn),-1.04
2,OC[C@H]1O[C@@H](n2cnc3c(NCc4ccco4)ncnc32)[C@H](O)[C@@H]1O,-1.03
3,C=C(CO)C1Cc2c(ccc3c2OC2COc4cc(OC)c(OC)cc4C2C3=O)O1 (stereo not drawn),-1.91
4,O=c1cc(-c2ccc(O)cc2)oc2cc(O)cc(O)c12,0.864
5,COc1ccc2c3c1O[C@H]1C[C@@H](O)C=CC31CCN(C)C2 (stereo partly drawn),0.116
6,NC(=O)NCCC[C@H](N)C(=O)O,-0.102
7,COc1ccc(C(=O)C2C3C4COC(O4)C(=O)C3C3C=Cc4ccccc4N32)c(OC)c1 (stereo not drawn),-0.809
8,COc1ccc2c(=O)c(-c3ccccc3)coc2c1,1.15
9,C=C1CCC(O)C/C1=C\C=C1/CCCC2(C)C1CCC2C(C)/C=C/C(C)C(C)C (stereo not drawn),-0.228
10,O=c1cc(-c2ccc(O)c(O)c2)oc2cc(OC3OC(CO)C(O)C(O)C3O)cc(O)c12 (stereo not drawn),-0.168
11,O=C(/C=C/c1ccc(O)c(O)c1)OC(Cc1ccc(O)c(O)c1)C(=O)O (stereo not drawn),0.861
12,O=c1cc(-c2ccccc2)oc2c1ccc1ccccc12,0.373
13,Cn1c(=O)c2c(ncn2C)n(C)c1=O,-0.0716
14,COc1ccc(-c2oc3ccccc3c(=O)c2O)cc1,-1.09
15,Nc1ccccc1C(=O)CC(N)C(=O)O (stereo not drawn),-1.11
16,CCC(C)(C)C(=O)O[C@H]1C[C@@H](C)C=C2C=C[C@H](C)[C@H](CC[C@@H]3C[C@@H](O)CC(=O)O3)[C@H]21,-0.297
17,CCCCCCCCCCCC1=C(O)C(=O)C=C(O)C1=O,0.529
18,COc1ccc2oc(-c3ccccc3)c(OC)c(=O)c2c1,0.232
19,COc1cc(O)c2c(=O)cc(-c3ccccc3)oc2c1,1.12
